PubChem BioAssay AID488841 (Sanford-Burnham Center for Chemical Genomics, 2010)
Out of some 1,400 compounds screened, about 380 (27%) were called active. This is one part of the list. A number with no mark means an inactive call.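 The calls were made as follows: active = mean inhibition above 50% across duplicate retests at 10 µM; inactive = the rest.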

Experiment: inhibition of NALP1/ASC/caspase-1 reporter signal in yeast, confirmation, NALP1 inhibitor project, S. cerevisiae, luminescence, single concentration (AID 488841);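 also: plate controls were DMSO in galactose medium for no effect and cells in plain SD medium for full effect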
Settings: S. cerevisiae NALP1/ASC/Caspase-1 reporter, beta-gal luminescence; at 10 µM; hits give high values
Molecule `O=C(CCN1CCc2ccccc2C(c2ccccc2)C1)c1ccc2c(c1)OCCO2` (configuration not stated) has an inhibition of 30%. In the case of `Cc1ccnc(NS(=O)(=O)c2ccc(NC(=O)CSc3nc(-c4ccccc4)cc(=O)[nH]3)cc2)n1`, the inhibition is reported as 12.6%. Molecule `CC(C)CCN(C(=O)Nc1ccccc1)C(C)c1cccs1` (configuration not stated) has an inhibition of 29.9%. For `Cc1ccc(C(C)C)cc1OCCN1CCCC1`, the inhibition was 40.4%. Molecule `Cc1nc2nc3c(cn2n1)C(=O)CCC3` has an inhibition of 6.55%. In the case of `CN(C#N)c1nc(Cl)nc(Nc2cccc(Cl)c2)n1`, the inhibition is reported as 23.4%. `CCCCNc1nc2ccccc2[nH]1` showed an inhibition of 20.4%. In the case of `O=[N+]([O-])c1ccc(-c2ccn[nH]2)o1`, the inhibition is reported as 39%. `CCCn1nc(NC(=O)c2ccccn2)c2cc3cc(C)ccc3nc21` showed an inhibition of 13.2%. `COc1cccc(CN2CCC(C(=O)N3CCN(c4ccccc4F)CC3)CC2)c1OC` gave an inhibition of 37.2%. Molecule `COc1cc2c(cc1NC(=S)Nc1ccccc1C)oc1ccccc12` has an inhibition of 26.9%. `CCOc1nc(N2CCOCC2)nc(N2CCOCC2)n1` gave an inhibition of 29.6%. With `CSc1ccccc1NC(=O)Nc1ccccc1Cl` the inhibition was 30%. Molecule `O=C(CN1CCN(c2cccc(Cl)c2)CC1)Nc1ccc(S(=O)(=O)N2CCOCC2)cc1` has an inhibition of 35.4%. For `COc1cc(S(=O)(=O)NCc2cccnc2)ccc1F`, the inhibition was 27.6%. `O=C(Nc1ccon1)c1cc2ccccc2oc1=O` showed an inhibition of 31.5%. With `Cc1c(Cl)c([N+](=O)[O-])nn1Cc1ccc(C(=O)N/N=C\c2ccccn2)o1` the inhibition was 28.8%. For `O=C(NC(=S)Nc1cccnc1)c1cc2ccccc2o1`, the inhibition was 55.4% (active). `CN(C)c1nc(N)nc(CSc2nnnn2-c2ccc(C(=O)O)cc2)n1` gave an inhibition of 29.5%. Work on `O=C(O)c1ccccc1SC1CC(=O)N(c2ccccc2)C1=O` (configuration not stated) yielded an inhibition of 37.8%. In the case of `Cc1nc2cc(-c3ccc(Cl)cc3)nn2c(C)c1CCC(=O)NC(C)c1ccc2c(c1)OCCO2` (configuration not stated), the inhibition is reported as 21.6%. In the case of `Cc1occc1C(=O)Nc1c(F)c(F)c(F)c(F)c1F`, the inhibition is reported as 25.9%. With `COc1ccnc(N2CCN(c3ccccc3)CC2)c1C#N` the inhibition was 53.9% (active). For `COc1ccc2oc(=Nc3ccccc3)c(-c3nc4ccccc4[nH]3)cc2c1`, the inhibition was 38%. With `CC(C)Oc1ccc2c(=O)c(-c3ccccc3)coc2c1` the inhibition was 66.2% (active). Molecule `CCOC(=O)C1CCCN(Cc2ccc(OCC)cc2)C1` (configuration not stated) has an inhibition of 41.2%. For `CC1=NNC(=O)/C1=C\c1cn(-c2ccccc2)nc1-c1cccs1`, the inhibition was 62.4% (active). `CCc1ccc(NCc2nc(-c3ccccc3)no2)cc1` gave an inhibition of 46.7%. In the case of `CCn1c(COc2ccccc2C)nnc1SCC(=O)N1CCN(c2ccccc2)CC1`, the inhibition is reported as 20.6%. In the case of `CCN1CCN(c2cc3c(cc2F)c(=O)c(C(=O)O)cn3C2CC2)CC1`, the inhibition is reported as 14.2%. With `O=[N+]([O-])c1ccc(O)c2ncccc12` the inhibition was 93.5% (active). With `O=C(CCl)NC(=O)NC12CC3CC(CC(C3)C1)C2` the inhibition was 32.7%. For `Cc1cccc(C)c1OCC(=O)Nn1c(=O)[nH]c2ccccc2c1=O`, the inhibition was 32.6%. Molecule `c1ccc(CC2CCN(c3nnnn3-c3ccccc3)CC2)cc1` has an inhibition of 26.4%. With `COc1ccccc1-c1nnc2sc(COc3ccc(Cl)cc3)nn12` the inhibition was 49.2%. In the case of `CCOc1cc(CNC2CCCC2)cc(Cl)c1OCc1ccc(F)cc1`, the inhibition is reported as 50.7% (active). For `O=C(NC1CCCCC1)c1noc2c1CCCCC2`, the inhibition was 70.2% (active). For `O=c1c(O)c(-c2cccs2)oc2ccccc12`, the inhibition was 78% (active). In the case of `O=C(Nc1ccc(-c2cn3ccccc3n2)cc1)c1ccco1`, the inhibition is reported as 76.8% (active). With `O=C(Nc1cccc(O)c1)c1noc2c1CCc1ccccc1-2` the inhibition was 75.4% (active). For `c1ccc2sc(Sc3ncnc4sccc34)nc2c1`, the inhibition was 44.2%. Work on `N#CC1=C(N)Oc2n[nH]c(-c3cccs3)c2C1C1CCCCC1` (configuration not stated) yielded an inhibition of 35.7%. For `N#CCc1c(C#N)c(N)nc(N2CCN(Cc3ccc4c(c3)OCO4)CC2)c1C#N`, the inhibition was 27.2%. In the case of `Cc1sc(NC(=O)c2ccco2)nc1-c1ccccc1`, the inhibition is reported as 73% (active). For `COC(=O)COc1ccc(S(=O)(=O)NCCC2=CCCCC2)cc1Cl`, the inhibition was 28.2%. For `Cc1cc(C(=O)COC(=O)c2ccc[nH]c2=O)c(C)n1-c1ccccc1`, the inhibition was 58.6% (active). With `COC(=O)Nc1sc2nc(C)cc(C)c2c1-n1cccc1` the inhibition was 54% (active). In the case of `CCOC(=O)C1(Cc2ccc(OC)cc2)CCN(C(=O)CCc2cnccn2)CC1`, the inhibition is reported as 25.1%. `COc1ccccc1/C=N\N=C(\N)c1ccccn1` gave an inhibition of 43.3%. In the case of `COc1ccc(C)cc1NC(=O)c1ccc(OC(F)F)cc1`, the inhibition is reported as 59.4% (active). For `O=C(O)c1cccnc1C(=O)N1CCc2c([nH]c3ccccc23)C1C(F)(F)F` (configuration not stated), the inhibition was 0.7%. In the case of `CCCCCCCCCCCCCCCC[n+]1ccc(C(N)=O)cc1`, the inhibition is reported as 81.4% (active). `COC(=O)c1sccc1N/N=C(\C)c1ccc(F)c(Cl)c1` gave an inhibition of 22.3%. `CCCN1CCN(CCCNC(=O)CCNC(=O)Cn2ccc3ccccc3c2=O)CC1` showed an inhibition of 35.5%. `Cc1cc(C)cc(OCc2nnc(SCC(=O)OC(C)C)o2)c1` showed an inhibition of 47%. In the case of `Nc1ccc(C(=O)Nc2nc3ccccc3s2)cc1`, the inhibition is reported as 69.7% (active). Molecule `CC(C)C(NC(=O)CN1C(=O)c2ccccc2S1(=O)=O)C(C)C` has an inhibition of 21.5%. `O=C(Cc1coc2cc3c(cc12)CCC3)NCC1(N2CCCCC2)CCCCC1` gave an inhibition of 22.9%. In the case of `CCCc1cc(C(=O)Nc2cccc(Cl)c2)no1`, the inhibition is reported as 67.2% (active). With `O=C1C=CC(=O)N1c1ccc(N2CCCCC2)cc1` the inhibition was 70.8% (active). `COc1cc(C=O)ccc1Oc1nnnn1-c1ccccc1` showed an inhibition of 35%. `CCOC(=O)NC1(NCc2ccccc2)Oc2ccccc2O1` gave an inhibition of 32.2%. `O=C(CSCc1ccc(F)cc1)NCc1ccco1` gave an inhibition of 35.4%. Work on `Cc1ccc(C(=O)/C=C/c2cn(CC(O)CN3CCOCC3)c3ccccc23)cc1` (configuration not stated) yielded an inhibition of 39.7%. In the case of `COc1ccc(/C=C/C(=O)Nc2ccc3c(c2)CCC3)cc1OC`, the inhibition is reported as 79.2% (active). In the case of `CCNc1c(C(=O)O)ccc2c1C(=O)c1ccccc1C2=O`, the inhibition is reported as 32.4%. In the case of `CCCCNC1CCS(=O)(=O)C1` (configuration not stated), the inhibition is reported as 24%. Work on `COc1ccc(OCC#CCNC(C)(C)C)cc1` yielded an inhibition of 33.4%. Work on `CC1(O)N(Cc2ccccc2)C(=O)OC12CCCCC2` (configuration not stated) yielded an inhibition of 29.2%. Molecule `CC1=NN(c2ccc(C)cc2C)C(=O)C1C(c1cccc(O)c1)C1C(=O)N(c2ccc(C)cc2C)N=C1C` (configuration not stated) has an inhibition of 38%. `CN(C)c1ccc(O)c2c1CC1CC3[C@@H](N(C)C)C(=O)C(C(N)=O)=C(O)[C@]3(O)C(=O)C1=C2O` (some centres not stated) gave an inhibition of 28.8%. For `CC(C)Cn1c(CN(Cc2ccccc2)Cc2ccccc2)nc2c1c(=O)n(C)c(=O)n2C`, the inhibition was 35.5%. Molecule `Cc1ccc(C(=O)/C=C/c2ccc3c(c2)OCO3)o1` has an inhibition of 23.9%. Work on `CC(C)CC(=O)c1c[nH]c(C(=O)NCc2cccs2)c1` yielded an inhibition of 22.6%. For `CN(C)S(=O)(=O)c1cccc2c1C(=O)c1ccccc1C2=O`, the inhibition was 39.2%. `O=C(COc1ccc(CO)cc1Cl)Nc1ccc(F)cc1` showed an inhibition of 25.6%. Molecule `CC(OC(=O)CC(NC(=O)c1ccccc1Cl)c1ccccc1)C(=O)Nc1cccc(Cl)c1Cl` (configuration not stated) has an inhibition of 29.8%. With `O=C(c1cccc(F)c1)N1CCN(c2cc(N3CCCCC3)c(F)cc2[N+](=O)[O-])CC1` the inhibition was 46.2%. `CCOC(=O)CSc1nnc(-c2ccccc2)c(=O)[nH]1` gave an inhibition of 33.8%. For `O=C(CN1CCN(c2ccccc2)CC1)Nc1ccc2c(c1)CCC2`, the inhibition was 22.7%. In the case of `CC(=O)N1CC[n+]2c(-c3ccc(Cl)cc3Cl)csc21`, the inhibition is reported as 19.1%. In the case of `CN(C)CCN(C(=O)/C=C/c1cccs1)c1nc2c(F)cc(F)cc2s1`, the inhibition is reported as 51.6% (active). With `O=C(Nc1ccccc1)Nc1ccc(Br)cc1F` the inhibition was 50.3% (active). With `Cc1ccc(/C=C/C(=O)NCc2ccc3c(c2)OCO3)o1` the inhibition was 36%. For `NC(=NCCc1ccc(Cl)cc1)NS(=O)(=O)c1ccc(F)cc1`, the inhibition was 23.1%. With `c1ccc2c(Nc3nc(N4CCOCC4)c4ccccc4n3)cccc2c1` the inhibition was 93.2% (active). `N/C(Cc1cccs1)=N\OC(=O)COc1ccccc1Cl` showed an inhibition of 45.7%. For `Cc1ccc(Cn2nnnc2CN2CCC(c3nc4ccc(Cl)cc4[nH]3)CC2)cc1`, the inhibition was 34.2%. `COc1ccc(NC(=O)c2sc(N3CCOCC3)nc2-c2ccccc2)c(OC)c1` gave an inhibition of 48.4%. With `Cc1ccc2c(Cl)c(C)c(N3CCCCC3)nc2n1` the inhibition was 55.4% (active). `CCCc1nc2ccc(NC(=O)c3ccco3)cc2c(=O)n1Cc1ccccc1Cl` showed an inhibition of 27%. For `O=C(CC(O)(C(F)(F)F)C(F)(F)F)Nc1ccc(Cl)c(Cl)c1`, the inhibition was 98.8% (active). With `CCCCCCCCCCCCCCCC[n+]1ccc(/C=N/O)cc1` the inhibition was 82% (active). `Cc1noc2ncc(C(=O)c3cc(F)ccc3O)cc12` showed an inhibition of 17.8%. With `CCOC(=O)c1ccc(NC(=O)CSc2nnc(CNc3ccc(C)cc3)n2C)cc1` the inhibition was 32.1%. With `Cc1ccc(C(=O)c2no[n+]([O-])c2C(=O)c2ccc(C)cc2)cc1` the inhibition was 58.2% (active). `CCN(CCO)Cc1csc2ccc(Br)cc12` gave an inhibition of 41%. With `CCn1ncc(C(=O)Nc2cccc(Cl)c2)c1C` the inhibition was 53.8% (active). In the case of `CCC(C(=O)NCc1ccco1)N(C(=O)CNS(=O)(=O)c1ccccc1)c1ccc(OC)cc1` (configuration not stated), the inhibition is reported as 23.4%. For `O=C1C2C3C=CC(C2C(=O)N1CCCO)C1C2C(=O)N(CCCO)C(=O)C2C31` (configuration not stated), the inhibition was 17.4%. For `O=C1C=CC(=O)N1CCCCCCN1C(=O)C=CC1=O`, the inhibition was 73.3% (active). Molecule `CCOC(=O)c1c(-c2cccs2)csc1NC(=O)C(C)(C)C` has an inhibition of 26.2%.
